Sampled rows, rich in hits. Any-hit rate of the full collection: about 0.86%.
NS1 function inh – influenza NS1 inhibition; Potency, µM (top dose mostly 46.1 µM), without a hit: at the highest dose activity, positive = more growth; hit rate 0.4% among 270,000; AID 2326; calls by dose curve; also: potency is read from the fitted curve at half-maximal effect; actives are rising curves; nearly all actives have a fitted effect of over 50% in size
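S. cerevisiae expressing influenza A NS1, grown in glucose, washed, then diluted 1:100 into pH 6.0 -URA galactose medium with 23 nl compound. Growth recovery read as OD600; NS1-free strain serves as control.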
AmpC inh no detg – AmpC beta-lactamase inhibition without detergent. P00811. AmpC nitrocefin hydrolysis, absorbance 480 nm, 0.0001% Triton. AID 485341. Potency, µM (top dose mostly 57.1 µM), without a hit: at the highest dose activity change, negative = inhibition, actives largely listed as inhibitors. hit rate 0.52% among 330,000;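 also: potency is read from the fitted curve at half-maximal effect; plate controls were no compound for no effect and no enzyme for full effect; nearly all actives have a fitted effect of over 20% in size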
Target sequence (P00811 whole entry, looked up): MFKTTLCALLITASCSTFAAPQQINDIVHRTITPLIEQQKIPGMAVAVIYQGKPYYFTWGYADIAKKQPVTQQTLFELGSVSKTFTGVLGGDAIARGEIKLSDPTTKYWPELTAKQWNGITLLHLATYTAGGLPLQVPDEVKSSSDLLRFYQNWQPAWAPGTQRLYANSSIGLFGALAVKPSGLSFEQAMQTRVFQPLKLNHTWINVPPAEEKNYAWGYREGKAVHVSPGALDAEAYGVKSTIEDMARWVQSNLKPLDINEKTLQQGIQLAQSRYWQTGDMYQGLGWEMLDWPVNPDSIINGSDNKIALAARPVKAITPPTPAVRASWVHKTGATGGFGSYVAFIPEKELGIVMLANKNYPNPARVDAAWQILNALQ
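20 mM phosphate pH 7.0 + 0.01% (detergent screen) or 0.0001% Triton X-100; 5.3 nM AmpC reagent; cpd preinc 15 min RT; nitrocefin (800 uM stock) to start; A480 q20 s × 4 min; Activity was normalised to no-enzyme and no-compound control wells.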
AmpC inh detg – inhibitors of E. coli AmpC beta-lactamase with detergent; P00811; hit rate 0.041% among 370,000; Potency, µM (titrated, usually from 114 µM), for the others: at the highest dose activity change, negative = inhibition, actives largely listed as inhibitors; AmpC hydrolysis of nitrocefin, absorbance 480 nm, 0.01% Triton; AID 485294;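 also: potency is read from the fitted curve at half-maximal effect; 0% = no-compound wells and -100% = no-enzyme wells; nearly all actives have a fitted effect of over 25% in size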
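AmpC (5.3 nM in the dispensed reagent) in 20 mM phosphate pH 7.0 with 0.01% (detergent screen) or 0.0001% Triton X-100 was preincubated with compounds for 15 min at room temperature. Nitrocefin was then added from an 800 uM solution, and hydrolysis was followed at 480 nm.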
AMA1 RON2 block – inhibitors of Plasmodium falciparum AMA1-RON2 interaction; AlphaScreen AMA1-biotinylated RON2 peptide binding; Potency, µM (top dose mostly 58.2 µM), for the others: at the top dose activity change, negative = inhibition, usual class: inhibitors; hit rate 0.2% among 360,000; AID 720542;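 also: potency is read from the fitted curve at half-maximal effect; 0% = vehicle wells and -100% = peptide control; nearly all actives have a fitted effect of over 45% in size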
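AMA1 (3D7) with his tag at 25 nM final met compounds first, then biotinylated RON2 peptide at 25 nM; detection used donor plus acceptor beads, 10 µg/mL apiece, read by AlphaScreen after 30 min at room temperature.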
Flu NS1 inh – validation of influenza NS1 protein function inhibitors | shares compounds with NS1 function inh | influenza NS1 function cell assay, 15-point titration | activity change, negative = inhibition, % at 32.9 µM | 1,400 tested, under 10 active; calls by dose curve; also: 0% is about no effect
PR8 titer – influenza virus titer reduction, NS1 project; virus titer (log TCID50), log10 TCID50 at 5 µM; shares compounds with NS1 function inh; hit rate 30% among 95; MDCK infected influenza A/PR/8/34, virus titer TCID50; hits give low values; call rule not given here
* hit, by the source's call; ? = inconclusive; . = no result shown; [ ] = dose if it differs, or a comment. Unless noted, calls follow the shape of the dose curve; as a rule, active = well fitted curve in the direction sought with a large enough effect; inconclusive = small, poorly fitted or top-dose-only effect, or another doubt; inactive = no such curve, though single readings can be large; an effect the other way counts as inactive or inconclusive.

SMILES	NS1 function inh	AmpC inh no detg	AmpC inh detg	AMA1 RON2 block	Flu NS1 inh	others
O=c1cc(-c2ccc(F)cc2)[nH][nH]1	13µM*	-39%	-14%	25%	20
O=C(Nc1cc(Oc2ccccc2)cc([N+](=O)[O-])c1)C12CC3CC(C1)CC(n1cnc(Cl)n1)(C3)C2	2.2µM*	-24%	-8%	-20%	?
COc1ccc(-n2c(O)c(/C=N/NS(=O)(=O)c3ccc(C)cc3)c3ccccc3c2=O)cc1OC	10µM*	15%	-9%	-11%	0
O=C(Nc1ccccc1O)c1ccc(NS(=O)(=O)c2cccc3cccnc23)cc1	-15%	16µM*	-2%	65%	.
COc1ccc(CN2C(=O)C(CC(=O)NCCc3ccccn3)CC(C(=O)N3CCCCCC3)=C2C)cc1 (stereo not given)	.	.	.	41%	.
COc1cccc(N2CC(O)=C(c3ccccc3)C2=N)c1	7.1µM*	-5%	5%	-11%	1
COc1cc(N)n(S(=O)(=O)c2ccc(C)cc2)n1	8%	-5%	-3%	3%	.
Cc1cc(C)c2nc(N3CCN(C)CC3)c(C#N)cc2c1	6.3µM*	-8%	-1%	5%	-24
C/C(=N\NC(=O)C1CCCC1)c1ccc(Cl)cc1	?	-15%	0%	-9%	2
O=C1CC(c2ccco2)CC(O)=C1C=NCC1CCNCC1 (stereo not given)	10µM*	-17%	-9%	-6%	2
Cc1ccc(S(=O)(=O)N2CCN(C(=O)CC(C)n3cncn3)CC2)cc1C (stereo not given)	?	-1%	2%	1%	-9
CC(C)CC(=O)NC(NC(=S)Nc1sc2c(c1C#N)CCCC2)C(Cl)(Cl)Cl (stereo not given)	7.1µM*	-37%	1%	52%	-12	PR8 titer=8.3
O=C(COC(=O)c1cccc(S(=O)(=O)N2CCOCC2)c1)Nc1nc(-c2ccccc2Cl)cs1	11µM*	-23%	-9%	-5%	?
Cc1ccc(N2C(=O)CC(N(O)C3CC(=O)N(c4ccc(C)cc4)C3=O)C2=O)cc1 (stereo not given)	20µM*	-15%	4%	14%	?
CCCCOc1c(Br)cc(/C=C2\N=C(C)OC2=O)cc1OCC	3.5µM*	12%	9%	8%	-2
COc1cc(C)c(C(N)=O)c(OC)n1	?	-2%	2%	-5%	1
Cc1ccc(S(=O)(=O)N/N=C\c2cn(CC(N)=O)c3ccccc23)cc1	-9%	-23%	?	20%	.
COc1ccc(/C=N/NC(N)=S)cc1OC(=O)c1cccc2ccccc12	2.2µM*	-38%	0%	6%	?
CN1CCc2cc(NC(=O)Nc3cccnc3)ccc21	25µM*	.	.	.	0
COc1ccccc1N1CCN(C(=O)C2CCCN(S(=O)(=O)c3ccc4c(c3)oc(=O)n4C)C2)CC1 (stereo not given)	-10%	199%	1%	-1%	.
CCN=C1NN=C(c2c[nH]c3ccccc23)CS1	-2%	-33%	-6%	-1%	.
COc1ccc(C(=O)Oc2cc(/C=N/NC(N)=S)ccc2OC)cc1	8.9µM*	-54%	?	2%	-39
O=C(Cn1cc2c(n1)CCCC2)NCCCN1CCN(C2CCCCC2)CC1	8.9µM*	5%	-5%	11%	8
O=C(NC1CC2CCCC(C1)N2C(=O)Nc1ccccc1F)C1CC1 (stereo not given)	3%	-10%	?	-11%	.
COc1ccccc1NCC(=O)N/N=C/c1cccnc1	3.2µM*	0%	1%	51%	32
SMILES	NS1 function inh	AmpC inh no detg	AmpC inh detg	AMA1 RON2 block	Flu NS1 inh	others
COc1ccc(NC(=O)c2nc3nc(C)cc(C(F)F)n3n2)c(C)c1	.	.	3%	.	.
Cc1ccc(C)c(NC(=O)CSc2sc3c(O)cc(=O)[nH]c3c2C#N)c1	?	-39%	0%	2%	.
Clc1ccc(-n2cnnn2)cc1	12%	-11%	3%	11%	.
Cc1ccccc1-c1nn2c(=O)cc(CN3CCN(S(=O)(=O)c4ccc(Cl)cc4)CC3)nc2s1	.	.	-2%	.	.
O=C1/C(=C/Nc2ccc3c(c2)OCO3)CCc2ccccc21	-162%	0%	0%	-11%	.
CCc1cccc(C)c1NC(=O)COC(=O)c1c2c(nc3ccccc13)/C(=C\c1cccs1)CCC2	23%	-49%	-4%	-9%	.
COc1ccc(CN(Cc2ccco2)c2cnc(S(C)(=O)=O)nc2C(=O)Nc2ccc(C)c(Cl)c2)cc1	.	.	-5%	.	.
COc1ccc(N2CCN(C(CNC(=O)C(=O)NCc3ccc(F)cc3)c3cccnc3)CC2)cc1 (stereo not given)	.	.	11%	.	.
O=C(N/N=C1/CCSC1)c1cc(Br)ccc1O	-4%	-58%	-4%	84%	.
CC(CNC(=O)CN1C(=O)COc2ccc(S(=O)(=O)N3CCCCCC3)cc21)c1ccccc1 (stereo not given)	.	.	1%	.	.
O=C(O)COc1ccc(/C=N/NC(=O)c2ccc(-c3csc(Nc4ccc(Cl)cc4)n3)cc2)cc1	5%	-54%	?	-28%	.
CN(C)c1ccc(/C=N/NC(=O)c2ccc(CN3C(=O)c4cccc5cccc3c45)cc2)cc1	4.5µM*	-13%	-9%	.	5
COc1cc(/C=N/NC(=O)c2ccc3nc[nH]c3c2)cc(OC)c1OC	1%	-28%	-1%	16%	.
O=C(N=Nc1c(O)[nH]c2ccccc12)Nc1ccccc1	.	.	.	-16%	.
Cc1ccc(NC(=O)CSc2nc(O)cc(=O)n2C)cc1	11µM*	-33%	?	11%	?
O=C(CSc1nnc(CNC(=O)c2ccccc2)o1)NCC1CCCO1 (stereo not given)	2%	-18%	7%	13%	.
Cc1nnc(NC(=O)CSc2cn(Cc3ccccc3)c3ccccc23)s1	3%	-35%	-4%	0%	.
CCOC(=O)C1=C(C)Nc2nc(SCC)[nH]c(=O)c2C1c1ccncc1 (stereo not given)	?	31%	-3%	19%	-15
COc1ccc(S(=O)(=O)N2CCOC23CCN(S(=O)(=O)c2cc(C)ccc2OC)CC3)cc1	.	-11%	-12%	-11%	.
O=C(NNC(=S)NC1CCCCC1)c1cccs1	2.5µM*	-1%	4%	30%	11
Cc1cc(O)ccc1Nc1nc(-c2sc(N)nc2C)cs1	11µM*	-37%	-19%	8%	6

From PubChem BioAssay
